The source of these data is PubChem BioAssay (NCATS).

The structures appear in SMILES notation. Inconclusive results are not listed. Values without a mark were called inactive. Calls of active or inactive are those of the source. Unless noted, calls follow the shape of the dose curve; as a rule, active = well fitted curve in the direction sought with a large enough effect; inconclusive = small, poorly fitted or top-dose-only effect, or another doubt; inactive = no such curve, though single readings can be large; an effect the other way counts as inactive or inconclusive. Bridge positions count the residues as written; N and C are the ends. Square brackets hold non-standard residues; d marks the D form. Peptide text beside a SMILES is read from it. * marks the point of attachment. Octanoyl(6-Me) = CCC(C)CCCCC(=O)*; Dab = NCC[CH](N)C(=O)O Bounds are passed on as bounds.

Assay [1] can be described thus: Cell Viability - Jurkat (AID 426;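 active = dose-dependent loss of cell ATP signal giving a full or clear fitted curve, ranked by lower potency value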;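 also: potency is read from the fitted curve at half-maximal effect; cells exposed to compound for 40 hours at 37 °C before ATP read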). Particulars: qHTS. The essentials:
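Cytotoxicity was scored as loss of cellular ATP, measured by luciferase-based luminescence, in Jurkat clone E6-1 cells after 40 h compound treatment; tamoxifen and doxorubicin served as positive controls.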
(In qHTS, concentration-response curves come from the screen itself.)

Assay [2] can be described thus: Cell Viability - Hek293 (AID 427;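 active = compounds whose dose-response curve shows a full or clear partial loss of cell viability, called from curve shape rather than a numeric limit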;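 also: potency is read from the fitted curve at half-maximal effect; cells exposed to compound for 40 hours at 37 °C before reading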). Particulars: qHTS. Put shortly:
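qHTS, human embryonic kidney (adenovirus-transformed) cells; 40 hr cpd, 37 °C; CellTiter-Glo ATP luminescence. Norm: DMSO = 0, 100 uM tamoxifen = 100% inhibition. Hill-fit AC50.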

Assay [3] in a line: Cell Viability - HepG2 (AID 433; calls by dose curve;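 also: potency is read from the fitted curve at half-maximal effect; cells exposed to compound for 40 hours; potency for ATP loss meaning cytotoxicity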). Particulars: qHTS. The essentials:
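Cytotoxicity read as ATP loss (CellTiter-Glo luminescence) after 40 hr compound exposure of HepG2, 1500 cells/well, 37 °C. AC50 by Hill equation; 0% set by DMSO, 100% inhibition by 100 uM tamoxifen.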

Assay [4] in a line: Cell Viability - N2a (AID 540).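 Also: cells exposed to compound for 40 h at 37 °C; plate controls were DMSO alone for no effect and tamoxifen control for full effect; nearly all actives have a fitted effect of over 45% in size.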 Particulars: N2a mouse neuroblastoma cell viability; activity change, negative = cytotoxicity: at 92.2 µM (top of the series). Put shortly: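 In this qHTS cytotoxicity screen, ATP-dependent luciferase luminescence reports viable N2a cells after a 40 hr compound exposure in complete culture medium. Potencies are AC50 values from standard Hill equation fits.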

A short description of assay [5]: Cell Viability - H-4-II-E (AID 543).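 Also: cells exposed to compound for 40 hours; % is scaled to controls: 0 for no effect and ±100 for the full control effect; nearly all actives have a fitted effect of over 35% in size.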 Particulars: H-4-II-E rat hepatoma viability; series mostly up to 92.2 µM. The essentials:
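AC50 from Hill-modelled qHTS concentration-response curves. H-4-II-E rat hepatoma cells in complete medium, 40 hr exposure at 37 °C, viability by CellTiter-Glo ATP luminescence.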

Assay [6] is described as follows: Cell Viability - Renal Proximal Tubule (AID 545).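 Also: cells exposed to compound for 40 hours; 0% = DMSO only and -100% = 100 µM tamoxifen; nearly all actives have a fitted effect of over 40% in size.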 Particulars: renal proximal tubule cells viability, primary cells of rat origin; at 91.7 µM (top of the series). The essentials: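 Viability taken as intracellular ATP (CellTiter-Glo luminescence) after 40 hr, 37 °C compound treatment of primary proximal tubule cells from rat kidney, 1000 cells/well; Hill-equation fits of qHTS concentration-response data gave AC50.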

Assay [7] concerns the target Peroxisome proliferator-activated receptor gamma (Homo sapiens) (UniProt P37231). The experiment in a line: qHTS assay for small molecule antagonists of peroxisome proliferator-activated receptor gamma signaling (AID 588537; active = well fitted inhibition curve with a large enough effect in the signal ratio, with a control signal flat, not every such curve was filed as active; the % refers to the signal ratio;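 also: reporter cells co-stimulated with 50 nM rosiglitazone agonist during compound treatment; % of control where 0% means no effect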). Particulars: HEK293 PPARg-UAS-bla, beta-lactamase ratio, antagonist mode; series mostly up to 76.8 µM. The essentials:
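Cell-based beta-lactamase assay; GW9662 served as the antagonist control. Stimulation used rosiglitazone, final 50 nM, 16 h, 37 C.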

In assay [8] the target is Retinoic acid receptor RXR-alpha (Homo sapiens) (UniProt P19793). The experiment in a line: qHTS assay for small molecule agonists of retinoid X receptor alpha signaling (AID 588544; calls by dose curve;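 also: 0% = DMSO basal wells and 100% = reference agonist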). Particulars: HEK293T RXRa-UAS-bla, beta-lactamase reporter, 18 h; series mostly up to 76.7 µM.
A further assay deals with CP217. Kind of assay: qHTS profiling for inhibitors of Plasmodium falciparum proliferation (AID 504749). Also: nearly all actives have a fitted effect of over 60% in size. Also: potency is read from the fitted curve at half-maximal effect. Particulars: P. falciparum in erythrocytes, SYBR Green DNA, 72 h; series mostly up to 28.7 µM. Put shortly: (§1)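 In a 72 h erythrocytic culture (37 C, humidified, 5% CO2) at 2.5% hematocrit and 0.3% starting parasitemia, compounds were tested; SYBR Green I in detergent lysis buffer stained parasite DNA overnight.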

In the next assay the test system is CP256. The description is as above. Particulars: P. falciparum in erythrocytes, SYBR Green DNA, 72 h; series mostly up to 28.7 µM. Put shortly: as §1
A further assay has as its system JCK. Described as above. Particulars: P. falciparum in erythrocytes, SYBR Green DNA, 72 h; series mostly up to 28.7 µM. The essentials: as §1
A further assay relates to AS120. The description is as above. Particulars: P. falciparum in erythrocytes, SYBR Green DNA, 72 h; series mostly up to 28.7 µM. The essentials:
as §1

A further assay has as its system CP247. The assay is described as above. Particulars: P. falciparum in erythrocytes, SYBR Green DNA, 72 h; series mostly up to 28.7 µM. The essentials:
as §1

The next assay concerns CP269. The description is as above. Particulars: P. falciparum in erythrocytes, SYBR Green DNA, 72 h; series mostly up to 28.7 µM. The essentials: as §1
The test system of the next assay is DIV17. Described as above. Particulars: P. falciparum in erythrocytes, SYBR Green DNA, 72 h; series mostly up to 28.7 µM. The essentials:
as §1

The next assay has as its system ECU. The assay is described as above. Particulars: P. falciparum in erythrocytes, SYBR Green DNA, 72 h; series mostly up to 28.7 µM. Put shortly:
as §1

For a further assay, the system named is ICS. The description is as above. Particulars: P. falciparum in erythrocytes, SYBR Green DNA, 72 h; series mostly up to 28.7 µM. Put shortly: as §1
The test system of the next assay is N140. Described as above. Particulars: P. falciparum in erythrocytes, SYBR Green DNA, 72 h; series mostly up to 28.7 µM. Put shortly: as §1
The subject of another assay is P94_40. The assay is described as above. Particulars: P. falciparum in erythrocytes, SYBR Green DNA, 72 h; series mostly up to 28.7 µM. The essentials:
as §1

In another assay the test system is TAB109. The assay is described as above. Particulars: P. falciparum in erythrocytes, SYBR Green DNA, 72 h; series mostly up to 28.7 µM. The essentials: as §1

Sequence of Retinoic acid receptor RXR-alpha (Homo sapiens) (P19793 whole entry, looked up): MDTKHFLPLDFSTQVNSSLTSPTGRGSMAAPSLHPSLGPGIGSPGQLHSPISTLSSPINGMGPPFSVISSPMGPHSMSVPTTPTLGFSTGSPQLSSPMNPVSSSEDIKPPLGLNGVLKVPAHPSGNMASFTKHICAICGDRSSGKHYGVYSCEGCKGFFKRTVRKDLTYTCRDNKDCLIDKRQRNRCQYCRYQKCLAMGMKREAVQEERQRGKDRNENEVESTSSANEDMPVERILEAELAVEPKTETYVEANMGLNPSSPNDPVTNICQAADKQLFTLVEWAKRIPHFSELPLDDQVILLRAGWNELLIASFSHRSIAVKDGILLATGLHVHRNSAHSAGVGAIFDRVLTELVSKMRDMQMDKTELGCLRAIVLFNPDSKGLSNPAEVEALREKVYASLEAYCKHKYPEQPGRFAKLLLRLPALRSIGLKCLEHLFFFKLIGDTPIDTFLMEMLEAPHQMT
Sequence of Peroxisome proliferator-activated receptor gamma (Homo sapiens) (P37231 whole entry, looked up): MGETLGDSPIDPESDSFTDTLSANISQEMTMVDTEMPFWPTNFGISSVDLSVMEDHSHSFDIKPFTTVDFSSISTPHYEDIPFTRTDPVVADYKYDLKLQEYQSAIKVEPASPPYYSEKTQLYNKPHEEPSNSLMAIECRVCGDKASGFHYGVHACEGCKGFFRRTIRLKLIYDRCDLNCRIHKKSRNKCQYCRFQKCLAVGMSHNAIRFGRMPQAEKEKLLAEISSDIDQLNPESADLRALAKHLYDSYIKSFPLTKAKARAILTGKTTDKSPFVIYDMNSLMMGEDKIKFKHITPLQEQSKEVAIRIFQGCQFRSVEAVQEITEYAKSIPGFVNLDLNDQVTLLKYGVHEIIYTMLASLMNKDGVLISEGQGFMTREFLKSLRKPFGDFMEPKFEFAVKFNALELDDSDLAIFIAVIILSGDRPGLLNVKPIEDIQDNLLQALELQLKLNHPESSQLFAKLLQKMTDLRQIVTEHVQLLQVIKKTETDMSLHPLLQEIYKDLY

As for `O=C(O)c1ccccc1C(c1ccc(O)cc1)c1ccc(O)cc1`, the Potency in [1], in assay [2] and in [3] was > 92 µM throughout. Moreover, the activity change, negative = cytotoxicity is 6.19% in assay [4] and 1.41% in assay [6]. Moreover, the Potency entry in [5] was “inactive”. Moreover, the result in assay [7] and in [8] was inactive.
Turning to `O=NCc1ccc([N+](=O)[O-])o1`, the Potency result with CP217, in the assay with CP256 and in the assay with JCK was “inactive” in each case.
Turning to `O=S(=O)(O)c1ccccc1`, the Potency in [1], in assay [2] and in assay [3] was > 92 µM each time. Moreover, the activity change, negative = cytotoxicity in [4] was -0.532%; in assay [6], -1.46%. Also, the Potency result in assay [5] is “inactive”. Further, the outcome in [7] and in assay [8] was inactive.
As to `c1ccc2scnc2c1`, the Potency in assay [1], in assay [2] and in assay [3] was > 92 µM each time. Besides, the activity change, negative = cytotoxicity in [4] was -2.55%; in assay [6], -4.16%. In addition, the Potency entry in assay [5] is “inactive”. Further, the outcome in [7] and in [8] was inactive.
As to `CCC(C)CCCCC(=O)NC(CCN)C(=O)NC(C(=O)NC(CCN)C(=O)NC1CCNC(=O)C(C(C)O)NC(=O)C(CCN)NC(=O)C(CCN)NC(=O)C(CC(C)C)NC(=O)C(Cc2ccccc2)NC(=O)C(CCN)NC1=O)C(C)O` (stereo not given) ({Octanoyl(6-Me)}-[Dab]T[Dab][Dab][Dab]FL[Dab][Dab]T; lactam 4-C; configuration not given here), the Potency result with AS120, in the assay with CP247, in the assay on CP256, with CP269, in the assay with DIV17 and with ECU was “inactive” each time. The Potency result in the assay with ICS, with JCK, with N140, with P94_40 and in the assay with TAB109 was “inactive” throughout.
Take `CC1CCC(C(C)C)C(OC(=O)c2ccccc2O)C1` (stereo not given): the Potency entry with AS120, in the assay with CP217, in the assay on CP247, with CP256, with CP269 and in the assay on DIV17 was “inactive” in each case. Moreover, the Potency entry in the assay on ECU, with ICS, in the assay with JCK, with N140, in the assay on P94_40 and in the assay with TAB109 was “inactive” each time.
With `CCN1/C(=C/C=C/C=C/c2sc3ccccc3[n+]2CC)Sc2ccccc21`, the Potency with AS120 was 5.01 µM (active); in the assay on CP217 it was 4.47 µM (active); with CP247, 4.47 µM (active); in the assay with CP256 it was 4.47 µM (active); with CP269 it was 15.1 µM (active); in the assay on DIV17 it was 9.53 µM (active). The Potency is 4.47 µM (active) in the assay on ECU; 1 µM (active) in the assay on ICS; 11.2 µM (active) in the assay on JCK; 5.62 µM (active) in the assay on N140; 3.98 µM (active) in the assay on P94_40; 3.98 µM (active) with TAB109.
In the case of `CC(=O)O[C@@]12CO[C@@H]1C[C@H](O)[C@@]1(C)C(=O)[C@H](O)C3=C(C)[C@@H](OC(=O)C(O)[C@@H](NC(=O)OC(C)(C)C)c4ccccc4)C[C@@](O)([C@@H](OC(=O)c4ccccc4)[C@H]21)C3(C)C` (stereo not given in full), the Potency in the assay on AS120 is 0.0282 µM (active); with CP217, 0.0447 µM (active); in the assay with CP247 it was 0.0398 µM (active); in the assay with CP256 it was 0.0316 µM (active); with CP269 it was 0.0426 µM (active); in the assay on DIV17, 1.35 µM (active). Also, the Potency in the assay with ECU is 0.0631 µM (active); in the assay with ICS, 0.112 µM (active); in the assay with N140 it was 0.0891 µM (active); in the assay with P94_40, 0.0355 µM (active); with TAB109 it was 0.0316 µM (active). Further, in the assay with JCK, the Potency entry is “inactive”.
On to `Cc1cc(CC(C)CC(C)(C)C)n(O)c(=O)c1` (stereo not given), for which the Potency is 2.51 µM (active) with AS120; 2.82 µM (active) in the assay on CP217; 2.24 µM (active) in the assay with CP247; 1.26 µM (active) in the assay on CP256; 3.38 µM (active) in the assay on CP269; 1.51 µM (active) in the assay on DIV17. For the same molecule, the Potency in the assay with ECU was 2.82 µM (active); with ICS, 2.51 µM (active); with JCK, 11.2 µM (active); with N140, 1 µM (active); in the assay with P94_40, 2.82 µM (active); in the assay with TAB109 it was 2.24 µM (active).
On to `CCC(=O)O[C@@H](OP(=O)(CCCCc1ccccc1)CC(=O)N1C[C@H](C2CCCCC2)C[C@H]1C(=O)O)C(C)C` (stereo not given in full), for which the Potency result in the assay on AS120, in the assay with CP217, in the assay on CP247, with CP256, with CP269 and in the assay on DIV17 was “inactive” each time. The Potency result in the assay on ECU, in the assay with ICS, in the assay on JCK, in the assay with N140, in the assay with P94_40 and in the assay on TAB109 was “inactive” in each case.
`CO[C@@H]1[C@@H](OC2OC(C)C(OC3CC(C)(O)C(OC(=O)CC(C)C)C(C)O3)C(N(C)C)C2O)[C@@H](CC=O)C[C@@H](C)C(=O)/C=C\C2O[C@H]2C[C@@H](C)OC(=O)C[C@H]1OC(C)=O` (stereo not given in full): the Potency in the assay with AS120 is 10 µM (active); with CP217, 10 µM (active); with CP247, 11.2 µM (active); in the assay with CP256, 5.01 µM (active); with CP269 it was 4.78 µM (active); in the assay with DIV17, 10.7 µM (active). For the same molecule, the Potency is 8.91 µM (active) in the assay on ECU; 5.01 µM (active) in the assay on ICS; 8.91 µM (active) in the assay with N140; 8.91 µM (active) in the assay with P94_40; 3.98 µM (active) in the assay with TAB109. The Potency entry in the assay on JCK is “inactive”.
